In general, ΔTm refers to the shift of the melting midpoint relative to a reference.

Each structure is given as a SMILES string.

The target of test [1] is Bromodomain-containing protein 4 (Homo sapiens) (UniProt O60885). The settings on record: Compound concentration 20.0 uM, Protein concentration 2.0 uM, Result type QC Liability.
In test [2] the target is T1, Transcription intermediary factor 1-alpha (Homo sapiens) (UniProt O15164).
T1 sequence (whole entry): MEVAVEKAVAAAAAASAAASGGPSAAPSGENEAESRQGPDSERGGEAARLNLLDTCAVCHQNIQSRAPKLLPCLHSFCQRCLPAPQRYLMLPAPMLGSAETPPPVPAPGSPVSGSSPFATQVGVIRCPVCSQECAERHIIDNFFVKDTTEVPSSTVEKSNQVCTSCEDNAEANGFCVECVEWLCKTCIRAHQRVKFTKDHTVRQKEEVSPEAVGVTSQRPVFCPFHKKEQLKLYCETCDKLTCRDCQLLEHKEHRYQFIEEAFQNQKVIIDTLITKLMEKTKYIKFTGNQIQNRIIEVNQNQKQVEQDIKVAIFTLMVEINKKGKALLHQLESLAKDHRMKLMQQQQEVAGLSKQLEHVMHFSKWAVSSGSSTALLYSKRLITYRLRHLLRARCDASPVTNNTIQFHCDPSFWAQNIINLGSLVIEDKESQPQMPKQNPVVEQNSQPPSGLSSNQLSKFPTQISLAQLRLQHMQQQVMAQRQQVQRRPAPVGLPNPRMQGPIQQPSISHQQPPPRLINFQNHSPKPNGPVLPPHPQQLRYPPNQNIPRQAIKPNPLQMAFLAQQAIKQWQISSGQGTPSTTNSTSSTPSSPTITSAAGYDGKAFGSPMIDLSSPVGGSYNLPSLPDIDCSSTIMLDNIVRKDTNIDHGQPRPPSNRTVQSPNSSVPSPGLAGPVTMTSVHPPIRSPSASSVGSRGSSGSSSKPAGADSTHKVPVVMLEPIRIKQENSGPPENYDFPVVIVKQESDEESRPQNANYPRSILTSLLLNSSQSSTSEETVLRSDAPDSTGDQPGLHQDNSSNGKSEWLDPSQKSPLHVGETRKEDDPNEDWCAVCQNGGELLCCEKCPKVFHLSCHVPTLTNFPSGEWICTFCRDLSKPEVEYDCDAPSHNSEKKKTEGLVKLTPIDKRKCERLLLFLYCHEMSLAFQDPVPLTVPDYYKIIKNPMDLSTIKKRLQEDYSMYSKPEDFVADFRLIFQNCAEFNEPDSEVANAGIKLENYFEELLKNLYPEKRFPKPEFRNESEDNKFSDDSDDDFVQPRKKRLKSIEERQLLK
The settings on record: Compound concentration 20.0 uM, Protein concentration 2.0 uM, Result type QC Liability.

With `COc1cc(N2CCN(C)CC2)ccc1Nc1ncc2c(n1)N(C)c1ccccc1C(=O)N2CC(F)(F)F`, the thermal shift (ΔTm) in test [1] was -1.21 °C; in test [2] it was -2.27 °C.

With `COCCCS(=O)(=O)c1cc(C)c(-c2ccc(F)c3c2CC[C@H]3Oc2ccc3c(c2)OC[C@H]3CC(=O)O)c(C)c1`, the ΔTm in test [1] is -0.25 °C; in test [2] it was -0.22 °C.

For the compound `CCOCCn1cc(C(=O)Nc2ccc(-n3nc(-c4cccnc4)cc3C(F)(F)F)cn2)ccc1=O`, the ΔTm in test [1] is -2.09 °C; in test [2], 0.27 °C.

In the case of `CCn1c(CNC(=O)c2ncc(C)nc2N)[n+](CC)c2ccc(C(=O)N(C)CCN(C)C)cc21`, the results for the ΔTm in test [1] and in test [2] were -1.53 °C and -0.01 °C, respectively.

With `CNc1ncc2cc(-c3ccc(-c4ncccc4F)cc3Cl)c(=O)n(C[C@H]3OC[C@H](N)CO3)c2n1`, the results for the ΔTm in test [1] and in test [2] were -2.59 °C and -3.59 °C, respectively.
